Measurements: PubChem BioAssay AID1159580 (chemical genetic matrix, 2015)
Screen size: about 5,500 compounds; about 2,000 (36%) were called active. About 18% were inconclusive and are not listed. Rule as the data show it: active = normalized growth mostly below about 0.91 (no sharp cut-off); inconclusive = no clear call, values can overlap the other calls; inactive = mostly above about 0.92. Some of the results follow.

Experiment: chemical genetic growth profiling, strain panel (AID 1159580);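 also: tested at 20 µM; growth read once vehicle control cultures reached saturation at 30 °C; 1 = growth at the plate median or of vehicle wells; lower values mean less growth of the strain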
Settings: S. cerevisiae deletion strains, growth OD

Measured: normalized growth

O=c1cccc2ccc(O)c(O)c2c1O
active: locus YAL021C, strain ccr4, stronger effect = lower value 0.443 | locus YAL026C, strain drs2, stronger effect = lower value 0.791 | locus YBL061C, strain skt5, stronger effect = lower value 0.901 | locus YBR009C, strain hhf1, stronger effect = lower value 0.822 | locus YBR023C, strain chs3, stronger effect = lower value 0.887 | locus YBR229C, strain ROT2, stronger effect = lower value 0.385 | locus YBR231C, strain swc5, stronger effect = lower value 0.853 | locus YCL029C, strain bik1, stronger effect = lower value 0.598 | locus YDL035C, strain GPR1, stronger effect = lower value 0.117 | locus YDL074C, strain BRE1, stronger effect = lower value 0.241 | locus YDL101C, strain DUN1, stronger effect = lower value 0.145 | locus YDL134C, strain PPH21, stronger effect = lower value 0.112 | locus YDL192W, strain arf1, stronger effect = lower value 0.579 | locus YDR069C, strain doa4, stronger effect = lower value 0.625 | locus YDR101C, strain arx1, stronger effect = lower value 0.734 | locus YDR137W, strain rgp1, stronger effect = lower value 0.161 | locus YDR159W, strain sac3, stronger effect = lower value 0.261 | locus YDR162C, strain NBP2, stronger effect = lower value 0.0859 | locus YDR297W, strain sur2, stronger effect = lower value 0.92 | locus YDR318W, strain mcm21, stronger effect = lower value 0.709 | locus YDR334W, strain swr1, stronger effect = lower value 0.885 | locus YDR335W, strain msn5, stronger effect = lower value 0.748 | locus YDR388W, stronger effect = lower value 0.718 | locus YDR392W, strain spt3, stronger effect = lower value 0.715 | locus YDR502C, strain sam2, stronger effect = lower value 0.372 | locus YEL003W, strain gim4, stronger effect = lower value 0.823 | locus YEL061C, strain CIN8, stronger effect = lower value 0.301 | locus YER015W, strain faa2, stronger effect = lower value 0.816 | locus YER111C, strain swi4, stronger effect = lower value 0.403 | locus YER155C, strain BEM2 (second series), stronger effect = lower value 0.73 | locus YER155C, strain BEM2, stronger effect = lower value 0.652 | locus YER167W, strain BCK2, stronger effect = lower value 0.45 | locus YFR010W, strain ubp6, stronger effect = lower value 0.795 | locus YGL086W, strain mad1, stronger effect = lower value 0.365 | locus YGL173C, strain kem1, stronger effect = lower value 0.791 | locus YGL248W, strain PDE1, stronger effect = lower value 0.185 | locus YGL253W, strain hxk2, stronger effect = lower value 0.875 | locus YGR135W, strain pre9, stronger effect = lower value 0.523 | locus YGR252W, strain gcn5, stronger effect = lower value 0.501 | locus YHR027C, strain rpn1, stronger effect = lower value 0.841 | locus YHR079C, strain IRE1 (second series), stronger effect = lower value 0.702 | locus YHR094C, strain hxt1, stronger effect = lower value 0.914 | locus YHR129C, strain ARP1, stronger effect = lower value 0.294 | locus YHR142W, strain chs7, stronger effect = lower value 0.762 | locus YHR200W, strain rpn10, stronger effect = lower value 0.626 | locus YIL066C, strain RNR3, stronger effect = lower value 0.104 | locus YIL073C, strain SPO22, stronger effect = lower value 0.134 | locus YIR030C, strain dcg1, stronger effect = lower value 0.836 | locus YJL095W, strain BCK1 (second series), stronger effect = lower value 0.871 | locus YJL095W, strain BCK1, stronger effect = lower value 0.0994 | locus YJL129C, strain trk1, stronger effect = lower value 0.562 | locus YJL134W, strain LCB3, stronger effect = lower value 0.477 | locus YJL164C, strain tpk1, stronger effect = lower value 0.844 | locus YJL166W, strain qcr8, stronger effect = lower value 0.872 | locus YJL187C, strain SWE1 (second series), stronger effect = lower value 0.106 | locus YJL187C, strain SWE1, stronger effect = lower value 0.893 | locus YJR075W, strain HOC1, stronger effect = lower value 0.358 | locus YKL068W, stronger effect = lower value 1.08 [resistant] | locus YKL160W, strain elf1, stronger effect = lower value 0.901 | locus YKR001C, strain vps1, stronger effect = lower value 0.453 | locus YLL026W, stronger effect = lower value 0.913 | locus YLR027C, strain aat2, stronger effect = lower value 0.897 | locus YLR039C, strain RIC1, stronger effect = lower value 0.179 | locus YLR058C, strain SHM2, stronger effect = lower value 0.126 | locus YLR221C, strain rsa3, stronger effect = lower value 0.854 | locus YLR258W, strain gsy2, stronger effect = lower value 0.903 | locus YLR262C, strain YPT6 (second series), stronger effect = lower value 0.397 | locus YLR268W, strain sec22, stronger effect = lower value 0.285 | locus YLR320W, strain mms22, stronger effect = lower value 0.689 | locus YLR330W, strain CHS5, stronger effect = lower value 0.615 | locus YLR342W, strain FKS1 (second series), stronger effect = lower value 0.183 | locus YLR342W, strain FKS1, stronger effect = lower value 0.893 | locus YLR370C, strain arc18, stronger effect = lower value 0.903 | locus YLR371W, strain rom2, stronger effect = lower value 0.651 | locus YLR418C, strain cdc73, stronger effect = lower value 0.26 | locus YML016C, strain PPZ1, stronger effect = lower value 0.0765 | locus YML032C, strain rad52, stronger effect = lower value 0.785 | locus YML120C, strain ndi1, stronger effect = lower value 0.208 | locus YML124C, strain tub3, stronger effect = lower value 0.742 | locus YMR058W, strain fet3, stronger effect = lower value 0.344 | locus YMR205C, strain PFK2, stronger effect = lower value 0.722 | locus YMR223W, strain ubp8, stronger effect = lower value 0.69 | locus YMR231W, strain pep5, stronger effect = lower value 0.463 | locus YMR263W, strain SAP30, stronger effect = lower value 0.481 | locus YMR307W, strain GAS1, stronger effect = lower value 0.34 | locus YNL067W, strain RPL9B, stronger effect = lower value 0.271 | locus YNL071W, strain lat1, stronger effect = lower value 0.87 | locus YNL209W, strain ssb2, stronger effect = lower value 0.722 | locus YNL233W, strain BNI4, stronger effect = lower value 0.419 | locus YNL307C, strain MCK1, stronger effect = lower value 0.799 | locus YNL322C, strain KRE1, stronger effect = lower value 0.105 | locus YNR052C, strain pop2, stronger effect = lower value 0.328 | locus YOL147C, strain pex11, stronger effect = lower value 0.65 | locus YOR061W, strain CKA2, stronger effect = lower value 0.255 | locus YOR069W, strain VPS5, stronger effect = lower value 0.176 | locus YOR070C, strain gyp1, stronger effect = lower value 0.902 | locus YOR083W, strain WHI5, stronger effect = lower value 0.86 | locus YOR106W, strain vam3, stronger effect = lower value 0.592 | locus YOR136W, strain idh2, stronger effect = lower value 0.712 | locus YOR144C, strain elg1, stronger effect = lower value 0.788 | locus YOR184W, strain ser1, stronger effect = lower value 0.332 | locus YOR270C, strain vph1, stronger effect = lower value 0.369 | locus YOR290C, strain snf2, stronger effect = lower value 0.376 | locus YOR316C, strain cot1, stronger effect = lower value 0.881 | locus YPL051W, strain arl3, stronger effect = lower value 0.672 | locus YPL078C, strain atp4, stronger effect = lower value 0.466 | locus YPL106C, strain sse1, stronger effect = lower value 0.815 | locus YPR163C, strain tif3, stronger effect = lower value 0.764 | locus YPR167C, strain met16, stronger effect = lower value 0.81 | strain wtn01, stronger effect = lower value 0.337
inactive: locus YAL030W, strain snc1, stronger effect = lower value 0.948 | locus YBR021W, strain FUR4, stronger effect = lower value 1.02 | locus YBR171W, strain sec66, stronger effect = lower value 0.928 | locus YCL011C, strain gbp2, stronger effect = lower value 0.913 | locus YCL016C, strain dcc1, stronger effect = lower value 0.938 | locus YCL061C, strain MRC1, stronger effect = lower value 0.949 | locus YCL069W, strain vba3, stronger effect = lower value 0.945 | locus YCR088W, strain abp1, stronger effect = lower value 0.961 | locus YDL005C, strain med2, stronger effect = lower value 1 | locus YDL040C, strain nat1, stronger effect = lower value 1 | locus YDL185W, strain tfp1, stronger effect = lower value 0.955 | locus YDR001C, strain nth1, stronger effect = lower value 0.975 | locus YDR195W, strain ref2 1.06 | locus YEL037C, strain rad23, stronger effect = lower value 0.938 | locus YEL061C, strain CIN8 (second series), stronger effect = lower value 0.922 | locus YER016W, strain bim1, stronger effect = lower value 0.96 | locus YER110C, stronger effect = lower value 1.01 | locus YGL078C, strain dbp3, stronger effect = lower value 1.03 | locus YGL167C, strain pmr1, stronger effect = lower value 0.955 | locus YGL227W, strain vid30, stronger effect = lower value 1.01 | locus YGL240W, strain doc1, stronger effect = lower value 0.995 | locus YHR013C, strain ard1, stronger effect = lower value 0.962 | locus YIL125W, strain kgd1, stronger effect = lower value 1.01 | locus YJL092W, strain hpr5, stronger effect = lower value 0.963 | locus YJL115W, strain asf1, stronger effect = lower value 0.954 | locus YJL154C, strain vps35, stronger effect = lower value 0.961 | locus YJL168C, strain set2, stronger effect = lower value 0.937 | locus YKL085W, strain MDH1 (second series), stronger effect = lower value 1.04 | locus YKL085W, strain MDH1, stronger effect = lower value 1.04 | locus YKR026C, strain gcn3, stronger effect = lower value 0.965 | locus YKR091W, strain srl3, stronger effect = lower value 0.99 | locus YLL001W, strain dnm1, stronger effect = lower value 0.917 | locus YLL041C, strain sdh2, stronger effect = lower value 0.944 | locus YLR102C, strain apc9, stronger effect = lower value 0.966 | locus YLR357W, strain rsc2, stronger effect = lower value 0.857 | locus YLR384C, strain iki3, stronger effect = lower value 0.944 | locus YMR078C, strain ctf18, stronger effect = lower value 0.965 | locus YMR125W, strain sto1, stronger effect = lower value 1 | locus YMR129W, stronger effect = lower value 0.976 | locus YNL248C, strain rpa49, stronger effect = lower value 0.912 | locus YNL250W, strain rad50, stronger effect = lower value 1.06 | locus YNL271C, strain bni1, stronger effect = lower value 0.97 | locus YNL298W, strain CLA4, stronger effect = lower value 0.982 | locus YNL322C, strain KRE1 (second series), stronger effect = lower value 0.959 | locus YNR049C, strain mso1, stronger effect = lower value 0.98 | locus YOL012C, strain htz1 0.205 | locus YOR001W, strain rrp6, stronger effect = lower value 0.892 | locus YOR080W, strain dia2, stronger effect = lower value 0.973 | locus YOR265W, strain rbl2, stronger effect = lower value 0.939 | locus YPL240C, strain hsp82, stronger effect = lower value 0.972 | locus YPR119W, strain clb2, stronger effect = lower value 0.984 | locus YPR141C, strain kar3, stronger effect = lower value 1.04
